Results as given in PubChem BioAssay AID1159580 (chemical genetic matrix, 2015).
Values joined by “and” are separate entries in the source; they are usually repeats but may differ in a detail not shown here. Equal values may be shown once. The campaign covered roughly 5,500 compounds. About 2,000 (36%) were called active. Another 18% or so got no clear call; they are omitted. Cut-off read from the data, not from the text of the source: active = normalized growth mostly below about 0.91 (no sharp cut-off); inconclusive = no clear call, values can overlap the other calls; inactive = mostly above about 0.92. The list shows a part of the results.

Experiment: chemical genetic growth profiling, strain panel (AID 1159580);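 note: tested at 20 µM; growth read once vehicle control cultures reached saturation at 30 °C; 1 = growth at the plate median or of vehicle wells; lower values mean less growth of the strain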
Conditions: S. cerevisiae deletion strains, growth OD

Measured: normalized growth

NCCCCN=C(N)N
inactive: locus YAL013W, strain DEP1, active compounds read low 1 | locus YAL021C, strain ccr4, active compounds read low 1.02 | locus YAL026C, strain drs2, active compounds read low 1.03 | locus YAL030W, strain snc1, active compounds read low 1.03 | locus YAL040C, strain CLN3, active compounds read low 1 | locus YBL061C, strain skt5, active compounds read low 1.01 | locus YBR009C, strain hhf1, active compounds read low 1.02 | locus YBR021W, strain FUR4, active compounds read low 0.983 | locus YBR023C, strain chs3, active compounds read low 1.03 | locus YBR171W, strain sec66, active compounds read low 1.03 | locus YBR229C, strain ROT2, active compounds read low 0.996 | locus YBR231C, strain swc5, active compounds read low 1.01 | locus YBR279W, strain paf1, active compounds read low 1.01 | locus YCL011C, strain gbp2, active compounds read low 1.03 | locus YCL016C, strain dcc1, active compounds read low 1.01 | locus YCL029C, strain bik1, active compounds read low 0.979 | locus YCL061C, strain MRC1 (second series), active compounds read low 1.01 | locus YCL069W, strain vba3, active compounds read low 1.02 | locus YCR088W, strain abp1, active compounds read low 1.04 | locus YDL005C, strain med2, active compounds read low 1.04 | locus YDL035C, strain GPR1, active compounds read low 1.02 | locus YDL040C, strain nat1, active compounds read low 1.02 | locus YDL074C, strain BRE1, active compounds read low 0.992 | locus YDL101C, strain DUN1, active compounds read low 0.998 | locus YDL134C, strain PPH21, active compounds read low 1.04 | locus YDL185W, strain tfp1, active compounds read low 0.976 | locus YDL192W, strain arf1, active compounds read low 0.986 | locus YDR001C, strain nth1, active compounds read low 1.01 | locus YDR069C, strain doa4, active compounds read low 1.02 | locus YDR101C, strain arx1, active compounds read low 0.968 | locus YDR137W, strain rgp1, active compounds read low 1.04 | locus YDR150W, strain NUM1, active compounds read low 1 | locus YDR159W, strain sac3, active compounds read low 1 | locus YDR162C, strain NBP2, active compounds read low 1.01 | locus YDR195W, strain ref2 1.04 | locus YDR297W, strain sur2, active compounds read low 1.02 | locus YDR318W, strain mcm21, active compounds read low 1 | locus YDR334W, strain swr1, active compounds read low 1.02 | locus YDR335W, strain msn5, active compounds read low 1.03 | locus YDR363W, strain ESC2, active compounds read low 0.994 | locus YDR388W, active compounds read low 0.976 | locus YDR392W, strain spt3, active compounds read low 0.992 | locus YDR502C, strain sam2, active compounds read low 0.987 | locus YEL003W, strain gim4, active compounds read low 1.02 | locus YEL037C, strain rad23, active compounds read low 1.02 | locus YEL061C, strain CIN8 (second series), active compounds read low 1.03 | locus YEL061C, strain CIN8, active compounds read low 1 | locus YER002W, strain NOP16, active compounds read low 1.03 | locus YER015W, strain faa2, active compounds read low 1.03 | locus YER016W, strain bim1, active compounds read low 1.01 | locus YER110C, active compounds read low 0.977 | locus YER111C, strain swi4, active compounds read low 1.03 | locus YER155C, strain BEM2 (second series), active compounds read low 1.02 | locus YER155C, strain BEM2, active compounds read low 0.981 | locus YER167W, strain BCK2, active compounds read low 0.999 | locus YFR010W, strain ubp6, active compounds read low 1.04 | locus YGL078C, strain dbp3, active compounds read low 0.981 | locus YGL086W, strain mad1, active compounds read low 0.963 | locus YGL167C, strain pmr1, active compounds read low 1.02 | locus YGL173C, strain kem1, active compounds read low 1.02 | locus YGL227W, strain vid30, active compounds read low 1.02 | locus YGL240W, strain doc1, active compounds read low 1.02 | locus YGL248W, strain PDE1, active compounds read low 1 | locus YGL253W, strain hxk2, active compounds read low 1.02 | locus YGR078C, strain PAC10, active compounds read low 1 | locus YGR135W, strain pre9, active compounds read low 1 | locus YGR229C, strain SMI1, active compounds read low 1.01 | locus YGR252W, strain gcn5, active compounds read low 1.09 | locus YHR013C, strain ard1, active compounds read low 1.12 | locus YHR027C, strain rpn1, active compounds read low 1.02 | locus YHR030C, strain SLT2, active compounds read low 0.993 and 1.01 | locus YHR079C, strain IRE1 (second series), active compounds read low 0.987 | locus YHR079C, strain IRE1, active compounds read low 1.01 | locus YHR094C, strain hxt1, active compounds read low 0.974 | locus YHR142W, strain chs7, active compounds read low 1.05 | locus YHR200W, strain rpn10, active compounds read low 0.987 | locus YIL066C, strain RNR3, active compounds read low 0.994 | locus YIL073C, strain SPO22, active compounds read low 1.03 | locus YIL125W, strain kgd1, active compounds read low 0.974 | locus YIR030C, strain dcg1, active compounds read low 0.988 | locus YJL092W, strain hpr5, active compounds read low 1.02 | locus YJL095W, strain BCK1 (second series), active compounds read low 1.03 | locus YJL095W, strain BCK1, active compounds read low 1.02 and 0.995 | locus YJL115W, strain asf1, active compounds read low 1.03 | locus YJL129C, strain trk1, active compounds read low 1.06 | locus YJL134W, strain LCB3, active compounds read low 0.998 | locus YJL154C, strain vps35, active compounds read low 1.02 | locus YJL164C, strain tpk1, active compounds read low 1.02 | locus YJL166W, strain qcr8, active compounds read low 1.02 | locus YJL168C, strain set2, active compounds read low 0.981 | locus YJL187C, strain SWE1 (second series), active compounds read low 0.997 | locus YJL187C, strain SWE1, active compounds read low 1.02 | locus YJR043C, strain POL32, active compounds read low 0.993 | locus YJR066W, strain TOR1, active compounds read low 0.973 | locus YKL009W, strain mrt4, active compounds read low 1 | locus YKL068W, active compounds read low 0.994 | locus YKL085W, strain MDH1 (second series), active compounds read low 0.993 | locus YKL085W, strain MDH1, active compounds read low 0.993 | locus YKL160W, strain elf1, active compounds read low 1.02 | locus YKL190W, strain CNB1, active compounds read low 1.01 | locus YKR001C, strain vps1, active compounds read low 0.963 | locus YKR026C, strain gcn3, active compounds read low 1.02 | locus YKR091W, strain srl3, active compounds read low 1.02 | locus YLL001W, strain dnm1, active compounds read low 1.01 | locus YLL026W, active compounds read low 1.02 | locus YLL041C, strain sdh2, active compounds read low 1.02 | locus YLR027C, strain aat2, active compounds read low 1.03 | locus YLR039C, strain RIC1, active compounds read low 1.01 | locus YLR058C, strain SHM2, active compounds read low 1.01 | locus YLR102C, strain apc9, active compounds read low 0.985 | locus YLR113W, strain HOG1, active compounds read low 1 | locus YLR221C, strain rsa3, active compounds read low 1.01 | locus YLR258W, strain gsy2, active compounds read low 1.02 | locus YLR262C, strain YPT6 (second series), active compounds read low 1.04 | locus YLR262C, strain YPT6, active compounds read low 1.06 | locus YLR268W, strain sec22, active compounds read low 0.957 | locus YLR320W, strain mms22, active compounds read low 1.02 | locus YLR330W, strain CHS5, active compounds read low 0.978 | locus YLR342W, strain FKS1 (second series), active compounds read low 1.01 | locus YLR342W, strain FKS1, active compounds read low 1.01 | locus YLR357W, strain rsc2, active compounds read low 1.05 | locus YLR370C, strain arc18, active compounds read low 1.03 | locus YLR371W, strain rom2, active compounds read low 0.972 | locus YLR384C, strain iki3, active compounds read low 1.03 | locus YLR418C, strain cdc73, active compounds read low 1.01 | locus YML016C, strain PPZ1, active compounds read low 0.991 | locus YML032C, strain rad52, active compounds read low 1.02 | locus YML120C, strain ndi1, active compounds read low 1.04 | locus YML124C, strain tub3, active compounds read low 0.987 | locus YMR058W, strain fet3, active compounds read low 1.02 | locus YMR078C, strain ctf18, active compounds read low 0.986 | locus YMR125W, strain sto1, active compounds read low 1.03 | locus YMR129W, active compounds read low 1.02 | locus YMR205C, strain PFK2, active compounds read low 1.02 | locus YMR223W, strain ubp8, active compounds read low 1 | locus YMR231W, strain pep5, active compounds read low 1.03 | locus YMR263W, strain SAP30, active compounds read low 1.01 | locus YMR307W, strain GAS1, active compounds read low 1.04 and 0.995 | locus YNL067W, strain RPL9B, active compounds read low 1.01 | locus YNL071W, strain lat1, active compounds read low 1.02 | locus YNL153C, strain GIM3, active compounds read low 1.01 | locus YNL175C, strain NOP13, active compounds read low 0.997 | locus YNL183C, strain NPR1, active compounds read low 0.959 | locus YNL197C, strain WHI3, active compounds read low 1.01 | locus YNL209W, strain ssb2, active compounds read low 1.02 | locus YNL224C, strain SQS1, active compounds read low 1.01 | locus YNL233W, strain BNI4, active compounds read low 0.988 | locus YNL248C, strain rpa49, active compounds read low 1.02 | locus YNL250W, strain rad50, active compounds read low 0.974 | locus YNL271C, strain bni1, active compounds read low 0.976 | locus YNL298W, strain CLA4, active compounds read low 0.969 | locus YNL307C, strain MCK1, active compounds read low 0.973 | locus YNL322C, strain KRE1 (second series), active compounds read low 1.03 | locus YNL322C, strain KRE1, active compounds read low 1 | locus YNR049C, strain mso1, active compounds read low 1.02 | locus YNR052C, strain pop2, active compounds read low 0.995 | locus YOL012C, strain htz1 0.814 | locus YOL147C, strain pex11, active compounds read low 0.993 | locus YOR001W, strain rrp6, active compounds read low 1.03 | locus YOR061W, strain CKA2, active compounds read low 1 | locus YOR069W, strain VPS5, active compounds read low 0.994 | locus YOR070C, strain gyp1, active compounds read low 1.02 | locus YOR080W, strain dia2, active compounds read low 1.03 | locus YOR083W, strain WHI5 (second series), active compounds read low 1.01 | locus YOR083W, strain WHI5, active compounds read low 1.01 | locus YOR106W, strain vam3, active compounds read low 1.04 | locus YOR136W, strain idh2, active compounds read low 0.972 | locus YOR144C, strain elg1, active compounds read low 0.984 | locus YOR184W, strain ser1, active compounds read low 0.985 | locus YOR265W, strain rbl2, active compounds read low 1.02 | locus YOR270C, strain vph1, active compounds read low 1.05 | locus YOR290C, strain snf2, active compounds read low 1.01 | locus YOR316C, strain cot1, active compounds read low 0.983 | locus YPL051W, strain arl3, active compounds read low 1.01 | locus YPL078C, strain atp4, active compounds read low 1.03 | locus YPL106C, strain sse1, active compounds read low 1.04 | locus YPL240C, strain hsp82, active compounds read low 1.02 | locus YPL256C, strain CLN2, active compounds read low 0.994 | locus YPR119W, strain clb2, active compounds read low 0.988 | locus YPR141C, strain kar3, active compounds read low 0.988 | locus YPR163C, strain tif3, active compounds read low 0.975 | locus YPR167C, strain met16, active compounds read low 0.986 | strain wtn01, active compounds read low 0.939
